System: HepG2
Assay: GSK_TCMDC: Percent inhibition of human HepG2 cell line. Test compounds present at 10uM.
Assay type: functional

Compound | Inhibition [%]
CC1CCCCC1N(C)C1CCN(CCCNC(=O)C=Cc2ccc(Cl)cc2Cl)CC1 (centres undefined) | 53
O=C(Nc1cccc(-c2nn3ccccc3c2-c2ccnc(Nc3cccc(F)c3)n2)c1)c1c(F)ccc(F)c1Cl | 41
O=C(NC1CCN(Cc2ccccc2)CC1)c1ccc(CNC2CCN(Cc3ccccc3)CC2)cc1.O=C(O)C(F)(F)F | 14
CC1CN(c2cnn(Cc3ccc(NC(=O)Nc4ccc(F)cc4[N+](=O)[O-])cc3)c(=O)c2Cl)CC(C)N1.O=C(O)C(F)(F)F (centres undefined) | 4

— ChEMBL document CHEMBL1157539, “Thousands of chemical starting points for antimalarial lead identification” (Nature, 2010)
